High-throughput results from PubChem.
Rows were chosen to be rich in hits. Some 19% of all compounds tested hit in one or more screens of this group.
DT40 TDP1 no CPT: qHTS for Inhibitors of human tyrosyl-DNA phosphodiesterase 1 (TDP1): qHTS in cells in absence of CPT; 420,000 compounds, 15% hits; Potency, µM (titrated, usually from 46.2 µM), inactives show at the top dose activity change, negative = growth inhibition, most hits filed as inhibitors; DT40 Tdp1-/- hTDP1 cells, no CPT, ATP luminescence, 48 h; also: potency is read from the fitted curve at half-maximal effect; % is scaled to controls: 0 for no effect and ±100 for the full control effect; nearly all actives have a fitted effect of over 55% in size
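Chicken DT40 Tdp1-/- cells complemented with human TDP1, screened without camptothecin (DMSO vehicle only), 400 cells/well. Compounds pin-transferred, cells incubated at 37 °C for at least 48 hr. Growth read as ATP-dependent luminescence (CellTiter-Glo, 30 min at RT).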
IL1B secr inh: qHTS for Inhibitors of Inflammasome Signaling: IL-1-beta AlphaLISA Primary Screen; THP-1 LPS/ATP IL-1B secretion, AlphaLISA, 16 h; stronger effect = lower value; activity change, % at 57.5 µM; 360,000 compounds, 4.7% hits; AID 743279, 2014; in the data active = activity change below about -50%; inconclusive = mostly about -30% to -49%; also: % is scaled to controls: 0 for no effect and ±100 for the full control effect
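Secreted IL-1B measured by AlphaLISA bead assay after 16 h compound exposure of THP-1 cells; compounds (final up to 57.5 uM) added 1 h before LPS (250 ng/mL) and ATP (1.25 mM) stimulation; lower signal means less secretion.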
TGFb inhibitor: qHTS for Inhibitors of TGF-b | HepG2 CAGA-GFP TGF-b/SMAD3 reporter, GFP fluorescence, 18 h; TGF-beta stimulated, 500 pg/mL final | Potency, µM (top dose mostly 46.1 µM), inactives show at the top dose activity, negative = inhibition, most hits filed as inhibitors | 410,000 compounds, 1.2% hits | AID 588855, 2011; also: potency is read from the fitted curve at half-maximal effect; % is scaled to controls: 0 for no effect and ±100 for the full control effect; nearly all actives have a fitted effect of over 65% in size
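Per well, imaged GFP fluorescence of HEPG2 CAGA-GFP cells gives the signal; cells get compound, then TGF-beta (500 pg/mL final), 18 h at 37 degrees C; %Activity versus -TGF-beta and +DMSO controls.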
HepG2 viability: qHTS for Inhibitors of TGF-b: Cytotox Counterscreen; HepG2 CAGA-GFP viability, ATP luminescence, 18 h; Potency, µM (highest dose often 46.1 µM), for the others: top-dose activity change, negative = cytotoxicity, hits mostly cytotoxic; 410,000 compounds, 0.76% hits; AID 588856, 2011; also: potency is read from the fitted curve at half-maximal effect
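CellTiter-Glo luminescence gave cytotoxicity after 18 hours at 37 degrees C. The cells were HepG2 CAGA-GFP in 1% FBS DMEM, stimulated with 500 pg/mL TGF-beta after compound addition. %Activity was normalised to no-cell wells (complete cell-killing) and DMSO (no toxicity), and curves were fitted and classified.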
TDP1 block: qHTS Assay for Inhibitors of Tyrosyl-DNA Phosphodiesterase (TDP1) | Tyrosyl-DNA phosphodiesterase 1 (Homo sapiens), Q9NUW8 | recombinant TDP1, AlphaScreen DNA substrate cleavage | Potency, µM (doses to about 130 µM), for inactives: at the highest dose activity change, negative = inhibition, usual class: inhibitors | 350,000 compounds, 0.28% hits | AID 485290, 2010; also: potency is read from the fitted curve at half-maximal effect; % is scaled to controls: 0 for no effect and ±100 for the full control effect; nearly all actives have a fitted effect of over 40% in size
Target sequence (Q9NUW8 whole entry, looked up): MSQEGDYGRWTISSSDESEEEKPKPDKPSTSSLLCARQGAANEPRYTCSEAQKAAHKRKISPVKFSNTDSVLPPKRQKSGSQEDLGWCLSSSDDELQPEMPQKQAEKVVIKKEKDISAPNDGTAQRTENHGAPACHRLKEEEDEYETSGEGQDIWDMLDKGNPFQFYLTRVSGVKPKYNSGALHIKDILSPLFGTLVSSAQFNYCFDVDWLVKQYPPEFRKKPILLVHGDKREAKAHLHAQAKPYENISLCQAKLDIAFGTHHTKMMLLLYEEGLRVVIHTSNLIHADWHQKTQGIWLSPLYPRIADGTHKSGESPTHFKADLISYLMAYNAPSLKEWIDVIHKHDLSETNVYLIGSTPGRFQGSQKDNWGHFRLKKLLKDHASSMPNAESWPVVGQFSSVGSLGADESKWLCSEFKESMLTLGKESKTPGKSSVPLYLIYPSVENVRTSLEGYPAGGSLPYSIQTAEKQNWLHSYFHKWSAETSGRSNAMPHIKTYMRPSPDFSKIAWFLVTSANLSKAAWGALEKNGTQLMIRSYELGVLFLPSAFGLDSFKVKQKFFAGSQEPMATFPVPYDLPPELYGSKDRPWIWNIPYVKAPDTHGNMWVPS
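Signal: AlphaScreen proximity between streptavidin donor and anti-FITC acceptor beads on intact substrate. Reaction: Tdp1 1 nM, substrate 15 nM final, 5 min RT after 15 min compound preincubation.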
TDP1 cell CPT: qHTS for Inhibitors of human tyrosyl-DNA phosphodiesterase 1 (TDP1): qHTS in cells in presence of CPT | 420,000 compounds, 12% hits | chicken DT40 Tdp1-/-;hTDP1 cells + 20 nM CPT, ATP luminescence, 48 h | Potency, µM (doses to about 46.2 µM), for the others: at the top dose activity change, negative = growth inhibition, most hits filed as inhibitors; also: potency is read from the fitted curve at half-maximal effect; % is scaled to controls: 0 for no effect and ±100 for the full control effect; nearly all actives have a fitted effect of over 55% in size
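Cell growth measured by CellTiter-Glo luminescence after a minimum 48 h, 37 C compound exposure with 20 nM CPT in Tdp1-knockout DT40 cells stably expressing hTDP1, seeded 400/well; qHTS titration format.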
Numbers without * were called inactive; [ ] = remark or other dose. Unless noted, calls follow the shape of the dose curve; as a rule, active = well fitted curve in the direction sought with a large enough effect; inconclusive = small, poorly fitted or top-dose-only effect, or another doubt; inactive = no such curve, though single readings can be large; an effect the other way counts as inactive or inconclusive.

`CN(Cc1ccc(Cl)cc1)C(=O)c1cc(S(=O)(=O)N2CCOCC2)ccc1N1CCCC1` gave DT40 TDP1 no CPT inconclusive, IL1B secr inh -9, TGFb inhibitor -13%, HepG2 viability -5% and TDP1 cell CPT inconclusive.
Screening COC(=O)c1cc(=O)nc(NN=C2c3ccccc3-c3ccccc32)s1 returned DT40 TDP1 no CPT inconclusive, IL1B secr inh 0, TGFb inhibitor inconclusive, HepG2 viability -40% and TDP1 cell CPT 23µM*.
`O=C(COC(=O)/C=C/C(=O)N1CCN(c2ccccc2)CC1)NC(c1ccccc1)c1ccccc1` gave DT40 TDP1 no CPT inconclusive, IL1B secr inh -54*, TGFb inhibitor inconclusive, HepG2 viability -23%, TDP1 block 8% and TDP1 cell CPT inconclusive.
Cc1ccc(-c2nn3c(=O)cc(CN4CCN(C(=O)Nc5cc(Cl)ccc5C)CC4)nc3s2)cc1 was read as DT40 TDP1 no CPT -2%, TGFb inhibitor 7%, HepG2 viability 5%, TDP1 block 3% and TDP1 cell CPT inconclusive.
`CNC(=O)c1ccc(CN(C)C(=O)c2cccc(S(=O)(=O)N3CCc4ccccc4C3)c2)cc1` gave DT40 TDP1 no CPT inconclusive, IL1B secr inh 3, TGFb inhibitor -19%, HepG2 viability -17% and TDP1 cell CPT -9%.
For CCOC(=O)C1=C(Cn2cnc3ccccc32)NC(=O)NC1c1cc(C)ccc1C (configuration not stated) the results were DT40 TDP1 no CPT 23µM*, IL1B secr inh -2, TGFb inhibitor inconclusive, HepG2 viability -27%, TDP1 block 7% and TDP1 cell CPT 26µM*.
For Cc1c(Cl)cccc1NC(=S)/C(=C(\[O-])c1ccc(Cl)s1)[n+]1ccccc1 the results were DT40 TDP1 no CPT -23%, IL1B secr inh -70*, TGFb inhibitor 1%, HepG2 viability -13%, TDP1 block 6% and TDP1 cell CPT -22%.
Screening O=S(=O)(c1ccccc1)N1CCN(C(=S)NCc2ccccc2)CC1 returned DT40 TDP1 no CPT inconclusive, IL1B secr inh -8, TGFb inhibitor 13%, HepG2 viability -3%, TDP1 block 0% and TDP1 cell CPT -8%.
Screening COc1c2c(nc3ccccc13)O[C@H]([C@@](C)(O)CO)C2 returned TDP1 block 13%[21 µM].
Screening O=S(=O)(NCCc1csc(-c2ccc(F)cc2)n1)c1ccc(F)cc1F returned DT40 TDP1 no CPT 21µM*, TGFb inhibitor inconclusive, HepG2 viability -28%, TDP1 block -7% and TDP1 cell CPT 16µM*.
COc1ccccc1NC(=O)Cn1cc(C(=O)c2ccncc2)c(=O)c2cc(C)ccc21 was read as DT40 TDP1 no CPT -19%, TGFb inhibitor -1%, HepG2 viability -7%, TDP1 block -3% and TDP1 cell CPT -7%.
For CC(=O)Nc1nnc(C)s1 the results were DT40 TDP1 no CPT 0%, IL1B secr inh 9, TGFb inhibitor -4%, HepG2 viability -2%, TDP1 block 3% and TDP1 cell CPT 1%.
Screening Cc1ccc(C)c(NC(=O)c2ccccc2NS(=O)(=O)c2cc([N+](=O)[O-])ccc2C)c1 returned DT40 TDP1 no CPT 4.1µM*, IL1B secr inh inconclusive, TGFb inhibitor 2.5µM*, HepG2 viability -41%, TDP1 block 5% and TDP1 cell CPT 3.3µM*.
`CC(C)(C)C(=O)CSc1nc2c(c(-c3cccs3)c1C#N)CCC2` gave DT40 TDP1 no CPT 23µM*, IL1B secr inh 15, TGFb inhibitor -2%, HepG2 viability -24%, TDP1 block -4% and TDP1 cell CPT inconclusive.
CCOC(N)=O was read as DT40 TDP1 no CPT 5%, TDP1 block 7% and TDP1 cell CPT -12%.
CC1CN(C(=O)c2cc(S(=O)(=O)N3CCCCC3)ccc2Cl)CC(C)O1 (configuration not stated) was read as DT40 TDP1 no CPT 12µM*, IL1B secr inh 33, TGFb inhibitor -11%, HepG2 viability 0%, TDP1 block 0% and TDP1 cell CPT 16µM*.
`Cc1ccc(NC(=O)Cn2c(-c3nonc3N)nc3ccccc32)c(Br)c1` gave DT40 TDP1 no CPT inconclusive, TGFb inhibitor 0%, HepG2 viability -1%, TDP1 block 7% and TDP1 cell CPT -1%.
`Cc1cc(=O)[nH]c(SCC(=O)/C=C2\N(C)c3ccccc3C2(C)C)n1` gave DT40 TDP1 no CPT 9.2µM*, IL1B secr inh -15, TGFb inhibitor 3%, HepG2 viability -8%, TDP1 block 8% and TDP1 cell CPT inconclusive.
`Cc1ccc(NC(=O)c2ccc(NCCc3ccccc3)c([N+](=O)[O-])c2)cc1F` gave DT40 TDP1 no CPT inconclusive, IL1B secr inh 3, TGFb inhibitor 5%, HepG2 viability -5%, TDP1 block 0% and TDP1 cell CPT inconclusive.
For COc1ccc(N2CCC(CNC(=S)Nc3cc(C)ccc3C)C2)cc1 (configuration not stated) the results were DT40 TDP1 no CPT 16µM*, IL1B secr inh 0, TGFb inhibitor inconclusive, HepG2 viability 2%, TDP1 block 12% and TDP1 cell CPT 16µM*.
`Cc1ccc(OCCC(=O)OCC(=O)NC(=O)c2ccccc2)cc1` gave DT40 TDP1 no CPT -1%, IL1B secr inh 3, TGFb inhibitor -1%, HepG2 viability -9%, TDP1 block -8% and TDP1 cell CPT -15%.
Screening O=C(O)CCCCCN1C(=O)/C(=C\c2ccc(-c3ccc(Cl)cc3)o2)SC1=S returned DT40 TDP1 no CPT inconclusive, IL1B secr inh 6, TGFb inhibitor inconclusive, HepG2 viability -1%, TDP1 block 40µM* and TDP1 cell CPT inconclusive.
Cc1ccc(C)c(NC(=O)CCc2nc3cccnc3n2Cc2cccs2)c1 was read as DT40 TDP1 no CPT 21µM*, TGFb inhibitor inconclusive, HepG2 viability -32%, TDP1 block 6% and TDP1 cell CPT 18µM*.
